PubChem BioAssay AID2275 (Broad Institute, 2010)
Hit rate of the full screen: of about 30,000 compounds, about 190 (0.63%) were called active. Shown is part of a subset that was picked to be rich in actives. A number with no mark means an inactive call. No stated cut-off is given here; in the data, active means viability loss activity score above about 50%; inconclusive means no clear call, values can overlap the other calls; inactive means below about 35%.

test: cytotoxicity in HRASV12-transformed BJ fibroblasts – cell-based, luminescence, CellTiterGlo ATP, primary screen (AID 2275); details: BJeLR fibroblasts viability, 48 h, stronger effect = higher value, HRASV12, hTERT and SV40 LT/ST transformed, concentration not given here;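 further: higher score means fewer live cells and less ATP luminescence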

Row | Structure (SMILES) | viability loss activity score
1 | COc1ccc(-c2coc3c(C)c4oc(=O)c5cc(OC)ccc5c4cc23)cc1 | -3.61%
2 | C[C@H]1CN([C@@H](C)CO)C(=O)c2cc(NC(=O)Cc3cn(C)c4ccccc34)ccc2O[C@H]1CN(C)Cc1ccc(Cl)c(Cl)c1 | -2.28%
3 | Cc1ccc(-n2cc(-c3ccccc3)c3c(NN4CCOCC4)ncnc32)cc1Cl | 0.765%
4 | COc1ccc(-c2nn(-c3ccc(C)c(Cl)c3)c3c2cnc2ccc(F)cc23)cc1OC | -4.15%
5 | COc1ccc(/C=C/C(=O)O[C@@H]2[C@@H](OC(=O)/C=C/c3ccc(OC)cc3)[C@H](C)O[C@@H](O[C@H]3[C@@H]4C=CO[C@@H](O[C@@H]5O[C@H](CO)[C@@H](O)[C@H](O)[C@H]5O)[C@@H]4[C@@]4(CO)O[C@@H]34)[C@@H]2OC(C)=O)cc1 | -3.51%
6 | C=CCC(c1cc(Cl)ccc1N)S(=O)(=O)c1ccc(C)cc1 (stereo not given) | 0.759%
7 | COC(=O)c1ccccc1Oc1c(F)c(F)nc(N2CCOCC2)c1F | 2.06%
8 | N#Cc1c(-c2ccccc2)c(-c2ccccc2)nn(CC(=O)NN)c1=O | 26.9%
9 | CC1=C(C(=O)OC2CC(C)CCC2C(C)C)C(c2ccc(Br)cc2)n2nnnc2N1 (stereo not given) | -1.4%
10 | COc1ccc(-n2nc(C(=O)NC3CCCC(C)C3C)c3c4ccccc4n(C)c3c2=O)cc1 (stereo not given) | 0.653%
11 | CC(=O)OCCn1c(=O)c2ccccc2c2ccccc2c1=O | 0.959%
12 | C/C=C(/C)C(=O)O[C@H]1CC(C)(C)C[C@H]2C3=CCC4[C@@]5(C)CC[C@H](O[C@@H]6O[C@H](C(=O)O)[C@@H](O[C@@H]7O[C@H](CO)[C@H](O)[C@H](O)[C@H]7O[C@@H]7O[C@H](CO)[C@@H](O)[C@H](O)[C@H]7O)[C@H](O)[C@H]6O[C@@H]6O[C@@H](C)[C@H](O)[C@@H](O)[C@H]6O)C(C)(C)C5CC[C@@]4(C)[C@]3(C)[C@@H](OC(C)=O)[C@@H](O)[C@@]12COC(C)=O (stereo not given in full) | 72.5% (active)
13 | CC(C)(C)c1nc(=S)[nH][nH]1 | -5.55%
14 | COc1ccc(C(=O)NCc2cc3cc(Cl)ccc3[nH]2)cc1COc1ccccc1Cl | 13.4%
15 | Cc1cc(Sc2nnc(C)s2)c2ccccc2n1 | 34.4%
16 | O=C1CSC(c2ccc(Cl)cc2)N1Nc1nc(Nc2ccccc2)nc(N2CCCCC2)n1 (stereo not given) | -7.31%
17 | CSc1nc(COc2ccc(C(C)(C)C)cc2)nc(-n2cccc2)c1C#N | -2.33%
18 | Cc1ccc(-n2nnnc2-c2cnn(-c3ccccc3)c2C)cc1 | -4%
19 | O=C(NC1CCCCC1)C1CCC(CNS(=O)(=O)c2ccccc2)CC1 (stereo not given) | 6.1%
20 | Cc1cccc(C)c1N=C1Oc2ccccc2NC1(C)c1ccccn1 (stereo not given) | -0.212%
21 | O=C(CCSc1nc(-c2ccco2)cc(C(F)(F)F)n1)N1CCCCC1 | -3.03%
22 | COc1cc2c(C(=O)N3CCN(c4ccccc4)CC3)cn(CC(C)C)c(=O)c2cc1OC | -11.1%

Row | Structure (SMILES) | viability loss activity score
23 | Cc1ccc(S(=O)(=O)N(CC(=O)NC2CC2)C2CCCCC2)cc1 | 5.79%
24 | CCOC(=O)c1cc(-c2ccc(C)cc2)n(CC(=O)NCC2CCCO2)c1C (stereo not given) | -1.7%
25 | O=C(c1ccccc1)c1cnn(-c2ccc(Cl)cc2)n1 | 14.6%
26 | N/C(C[n+]1ccccc1)=N\O | -4.49%
27 | CC(C)(C)C(=O)CSc1nc2ccccc2c(=O)n1CC1CC1 | -4.35%
28 | O=C(Nc1ccncc1)c1cccc(COc2ccc3ccccc3c2)c1 | 12.1%
29 | O=C(Nc1cccnc1)c1cc2c(s1)-c1ccccc1CC2 | 2.6%
30 | CCOC(=O)N1CCN(C(=O)CSc2ncnc3c2nnn3Cc2ccc(F)cc2)CC1 | -1.44%
31 | C[C@H](CO)N1C[C@H](C)[C@H](CN(C)S(=O)(=O)c2cccs2)Oc2c(NC(=O)Nc3ccc4c(c3)OCO4)cccc2C1=O | 1.64%
32 | CCCCN(Cc1ccccc1)S(=O)(=O)c1ccc2c(c1)oc(=O)n2CC(=O)OCC | -1.44%
33 | Cc1ccccc1C(=O)Nc1ccc(NC(=O)c2ccc(C(C)(C)C)cc2)cc1 | -4.36%
34 | COc1ccc(NC(=O)Nc2cccc3c2O[C@@H](CN(C)C(=O)NC(C)C)[C@H](C)CN([C@H](C)CO)C3=O)cc1 | -0.272%
35 | COc1cc(OC)cc(C2C(C#N)=C(N)OC(N)=C2C#N)c1 | 1.86%
36 | CC[C@]1(O)C[C@@H]2CN(CCc3c([nH]c4ccccc34)[C@@](C(=O)OC)(c3cc4c(cc3OC)N(C)[C@H]3[C@@](O)(C(=O)OC)[C@H](OC(C)=O)[C@]5(CC)C=CCN6CC[C@]43[C@@H]65)C2)C1 | 64.7% (active)
37 | CC(C)(C)NC(=S)N1CCn2cccc2C1c1ccccc1F (stereo not given) | -3.87%
38 | Cc1cc(C(C)(C)C)cc(S(=O)(=O)Nc2ccc(C(=O)N3CCC(C)CC3)cc2)c1C | -6.82%
39 | CN(Cc1ccccc1)C(=O)c1cc(-c2ccc(Cl)cc2)on1 | 3.08%
40 | CCOc1ccc(NC(=O)Cn2c3c(c(-c4ccccc4)cc2=O)CCCC3)cc1 | 3.03%
41 | Cc1ccccc1NCC(=O)NN | -2.54%
42 | COc1cc(OC)c(N(C)C(=O)c2ccc3c(=O)n4c(nc3c2)CCCCC4)cc1Cl | 4.36%
43 | O=c1cc(N2CCN(c3ccccc3)CC2)[nH]c(=O)n1-c1ccc(Cl)cc1 | 2.58%
44 | CC(C)c1ccc(S(=O)(=O)N2CCN(S(=O)(=O)c3ccc(C(C)C)cc3)C(C)C2)cc1 (stereo not given) | 4.1%

Row | Structure (SMILES) | viability loss activity score
45 | S=C(Nc1cccc(Cl)c1)N1CCCN(Cc2ccccc2Cl)C1 | -1.27%
46 | C[C@@H]1CN([C@H](C)CO)C(=O)c2cc(NS(=O)(=O)c3cccs3)ccc2O[C@@H]1CN(C)Cc1ccc(C(F)(F)F)cc1 | 0.614%
47 | CC1OC(OC2C(OC3C(O[C@H]4CC[C@@]5(C)C(CC[C@]6(C)C5CC=C5[C@@H]7CC(C)(C)C[C@@H](O)[C@]7(C)CC[C@]56C)C4(C)C)OC(C(=O)O)C(O)C3O)OC(CO)C(O)C2O)C(O)C(O)C1O (stereo not given in full) | 2.12%
48 | O=C1C2=C(Nc3ccccc3S(=O)(=O)C2c2ccc(Cl)cc2)c2ccccc21 (stereo not given) | 0.962%
49 | Cc1ccc(NC2CCCCC2NS(=O)(=O)c2ccccc2)cc1 (stereo not given) | 8.06%
50 | CCc1ccc(NC(=O)NC(C)(C)C)cc1 | -4.47%
51 | COC(=O)C1=C(C)N(C)C(=S)NC1c1ccccc1 (stereo not given) | -3.34%
52 | CC(=O)NC(c1ccccc1)c1ccc2cccnc2c1O (stereo not given) | 76.4% (active)
53 | COC(=O)C1=C(N)Oc2cc(C)oc(=O)c2C1c1cccnc1 (stereo not given) | -1.16%
54 | Cc1ccccc1NC(=O)Nc1ccccc1N1CCCCC1 | 1.43%
55 | O=C(CSc1ccc(Cl)cc1)N1CCc2ccccc21 | 8.93%
56 | CCc1c(C)c(C#N)c2nc3ccccc3n2c1-n1ccnc1 | 1.77%
57 | CN1/C(=C/C(=S)C(C)(C)C)Sc2ccccc21 | 0.712%
58 | CCN(CC)C(=O)Cn1cc(SCc2ccccc2)c2ccccc21 | -2.18%
59 | Oc1ccc(CN2CCCC2)c2cccnc12 | -4.68%
60 | CCN(C(=O)c1coc(=O)c2ccccc12)c1cccc(C(F)(F)F)c1 | 0.65%
61 | O=C(Nc1ccccc1C(=O)O)c1ccc(CN2CCOCC2)cc1 | 8.6%
62 | O=C(CC(O)(c1ccccc1)C(F)(F)F)c1ccccc1 (stereo not given) | -2.63%
63 | O=S(=O)(Nc1ccccc1C(F)(F)F)c1ccc2c(c1)CCO2 | 2.04%
64 | COc1ccc(Cn2c(=O)oc3ccccc32)cc1 | -1.69%
65 | CCc1ccc(/C=C2\Cc3ccccc3C2=O)cc1 | 4.71%
66 | CCC(Sc1nc2ccsc2c(=O)n1Cc1ccccn1)C(=O)Nc1cccc(OC)c1 (stereo not given) | -2.12%

Row | Structure (SMILES) | viability loss activity score
67 | CCOC(=O)C1CCN(C(=O)CN2C(=O)c3ccccc3C2=O)CC1 | -3.08%
68 | COc1ccc(NS(=O)(=O)c2ccc3c(c2)OCC(=O)N3)cc1 | 3.85%
69 | NC(=O)Cn1nnc2sc3c(c2c1=O)CCCC3 | 10.6%
70 | COCC(=O)NCc1nn(-c2ccccc2)nc1C | 1.49%
71 | COc1ccc2[nH]c3c(=O)n(Cc4ccc(C(=O)NCc5cccnc5)cc4)c(=S)[nH]c3c2c1 | 2.75%
72 | Cc1ccc(S(=O)(=O)N(C)C[C@@H]2Oc3ccc(NS(=O)(=O)c4cccs4)cc3C(=O)N([C@@H](C)CO)C[C@H]2C)cc1 | -3.75%
73 | CC(C)(C)c1ccc(/C=C/C(=O)NCCCn2ccnc2)cc1 | 0.598%
74 | COCCn1cc(C(=O)NC2CCCCCC2)c2c3ccccc3n(C)c2c1=O | 2.88%
75 | COc1cc2c(c(OC)c1)C(c1ccccc1OC)CC(=O)N2 (stereo not given) | 0.526%
76 | COc1ccc(NC(=S)N2CCCC(c3ccccc3)=N2)cc1 | -2.21%
77 | O=C(Nn1cnc2ccccc2c1=O)c1ccccc1 | 3.68%
78 | CC(C)c1ccc(NC(=O)c2ccc(NS(=O)(=O)c3cccs3)cc2)cc1 | 11.3%
79 | O=C(O)CSc1nnc(COc2ccc(Cl)cc2)n1-c1ccc(Br)cc1 | 0.406%
80 | C[C@@H]1CN([C@H](C)CO)C(=O)c2cc(NS(=O)(=O)c3ccc(Cl)cc3)ccc2O[C@@H]1CN(C)CC1CCCCC1 | -2.47%
81 | CN(C)c1ccc(C2CC(c3ccc(Br)cc3)=NN2S(C)(=O)=O)cc1 (stereo not given) | 6.95%
82 | CC(=O)Oc1ccc(N(C(C)=O)S(=O)(=O)c2ccc(Cl)cc2)cc1 | -1.22%
83 | O=C(NC1CCCC1)c1cc(-c2ccc(Br)cc2)on1 | -5.17%
84 | Cc1ccc(CN2CCSc3ccc(C(=O)Nc4ccc(F)cc4)cc32)cc1 | 0.172%
85 | CSc1cccc(NC(=O)CSc2nncn3c2cc2sccc23)c1 | -1.6%
